# Compound activity (PubChem BioAssay)
# ssDAF12 agonist = S. stercoralis DAF-12 nuclear receptor activators, primary screen, cell-based, luminescence, HEK293, GRIP1 co-expression, lit1-tk-luc. Nuclear hormone receptor DAF-12 (Strongyloides stercoralis). HEK293 ssDAF-12/GRIP1 lit1-tk-luc reporter; % of 3 µM dafachronic acid response. activation, % at 6.8 µM. 370,000 compounds, 1% hits;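 active means activation above the mean over all tested compounds plus 3 SD, cut at about 0.9% in these data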;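 further: 0% = DMSO-only wells and 100% = 3 µM delta7-dafachronic acid wells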
# hcDAF-12 act = H. contortus DAF-12 nuclear receptor activators, primary screen, cell-based, luminescence, HEK293, lit1-tk-luc reporter | HEK293 hcDAF-12 lit1-tk-luc reporter; 0% DMSO, 100% Δ7-dafachronic acid | activation, % at 6.8 µM | 370,000 compounds, 1.4% hits;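 active means activation above the mean of all tested compounds plus 3 SD, cut at about 5.5% in these data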;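 further: 100% = response to 3 µM Δ7-dafachronic acid high control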
# AHR act = AHR activators, primary screen, cell-based, luminescence, luciferase reporter, human. Aryl hydrocarbon receptor (Homo sapiens), P35869. AHR-responsive luciferase reporter cells. activation, % at 5 µM. 320,000 compounds, 2.5% hits; in the data active means activation above about 47%;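 further: 0% = vehicle wells and 100% = reference agonist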
# DAX1 inh-1 = DAX1 (NR0B1) inhibitors on StAR promoter, primary screen, cell-based, luminescence, SF-1 (NR5A1), full-length DAX-1; HEK293T StAR-luciferase reporter, SF-1/DAX-1 repression relief; inhibition, % at 6.8 µM; 370,000 compounds, 1.1% hits;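 active means inhibition above the mean over all tested compounds plus 3 SD, cut at about 3.6% in these data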;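 further: 0% = DAX-1 cells with DMSO and 100% = cells lacking DAX-1 with DMSO; higher inhibition means more luminescence from relief of DAX-1 repression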
# hgDAF-12 ag = H. glycines DAF-12 receptor agonists, primary screen, cell-based, luminescence, HEK293, GAL4 fusion, UAS-luciferase; Nuclear hormone receptor DAF-12 (Heterodera glycines), GAL4 fusion; HEK293 GAL4-hgDAF12 UAS-luciferase reporter, agonist luminescence; normalized to butyrate control; activation, % at 6.8 µM; 370,000 compounds, 1.8% hits; AID 687014, 2013;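 active means activation above a cutoff set at the mean of all screened compounds plus 3 SD, cut at about 10% in these data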;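 further: 0% = DMSO wells and 100% = sodium butyrate wells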
# DAX1 inh-2 = DAX1 (NR0B1) inhibitors, primary screen, cell-based, HEK293, Gal4-DAX1, luciferase luminescence. Nuclear receptor subfamily 0 group B member 1 (Homo sapiens), P51843. HEK293 Gal4-DAX1 luciferase reporter. inhibition, % at 6.75 µM. 340,000 compounds, 0.99% hits;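 active means inhibition above the mean over all tested compounds plus 3 SD, cut at about 4.2% in these data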;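 further: 0% = DAX1-transfected cells with DMSO and 100% = empty-vector control cells with DMSO; inhibition shows as a rise in luminescence from relieved DAX1 repression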
# LXR ag = LXR agonists, Gal4 luciferase reporter, confirmation, counter-screen for hcDAF-12 agonist project, cell-based, luminescence, HEK293, H. contortus campaign. AID 743027, 2013. shares compounds with hcDAF-12 act. HEK293 Gal4-LXR tk-luc reporter, 24 h; normalized: DMSO 0%, positive control 100%. activation, % at 6.8 µM. 3,400 tested, under 10 active;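 active means mean percent activation of the reporter above a cutoff set as the average over tested compounds plus their standard deviation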
# Target sequence (P55055 whole entry, looked up, the tested form may be a part): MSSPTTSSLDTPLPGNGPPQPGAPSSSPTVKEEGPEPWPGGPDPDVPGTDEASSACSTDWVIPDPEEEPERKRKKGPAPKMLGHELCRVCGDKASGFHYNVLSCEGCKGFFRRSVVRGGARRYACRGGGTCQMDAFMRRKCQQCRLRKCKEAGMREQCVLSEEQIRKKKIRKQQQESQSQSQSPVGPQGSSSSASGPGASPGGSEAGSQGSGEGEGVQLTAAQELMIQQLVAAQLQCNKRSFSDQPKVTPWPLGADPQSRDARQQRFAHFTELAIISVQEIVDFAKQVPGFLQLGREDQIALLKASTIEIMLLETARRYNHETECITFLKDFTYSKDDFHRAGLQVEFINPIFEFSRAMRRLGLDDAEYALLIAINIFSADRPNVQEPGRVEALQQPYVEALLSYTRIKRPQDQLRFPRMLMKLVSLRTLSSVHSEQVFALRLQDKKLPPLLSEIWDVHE
# hcDAF12 ag = H. contortus DAF-12 receptor agonists, confirmation, cell-based, luminescence, HEK293, lit1-tk-luc, triplicate; shares compounds with hcDAF-12 act; HEK293 hcDAF-12 lit1-tk-luc reporter; % of Δ7-dafachronic acid response; activation, % at 6.8 µM; 3,400 compounds, 61% hits; AID 743032, 2013;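 active means mean activation across triplicate tests above the threshold derived from the earlier primary screen, cut at about 5.5% in these data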;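 further: 0% = DMSO only wells and 100% = 3 µM Δ7-dafachronic acid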
# hgDAF12 conf = H. glycines DAF-12 receptor agonists, confirmation, cell-based, luminescence, HEK293, GAL4-LBD fusion. shares compounds with hgDAF-12 ag. HEK293 GAL4-hgDAF12 luciferase reporter, agonist mode; percent of butyrate response. activation, % at 6.8 µM. 3,300 compounds, 80% hits;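 active means mean activation over triplicate wells above the hit cutoff derived from the earlier primary screen, cut at about 11% in these data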;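 further: 0% = DMSO low control and 100% = 2 mM sodium butyrate high control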
# LXR ag 2 = LXR agonists, Gal4 luciferase reporter, confirmation, counter-screen for hgDAF-12 agonist project, cell-based, luminescence, HEK293, H. glycines campaign. 3,300 tested, under 10 active. activation, % at 6.8 µM. shares compounds with hgDAF-12 ag. 24 h;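 active means mean activation of the triplicate above a set limit carried over from the primary screen, none filed active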
# * marks the source's active call; other numbers are inactive results; nt = no result given; ! = not active in a repeat. Rows were chosen to be rich in hits. Some 5.7% of all compounds tested hit in one or more screens of this group.
SMILES,ssDAF12 agonist,hcDAF-12 act,AHR act,DAX1 inh-1,hgDAF-12 ag,DAX1 inh-2,LXR ag,hcDAF12 ag,hgDAF12 conf,LXR ag 2
O=C(Nc1cccc(Cl)c1)c1cnn2cccnc12,0,7.7*,21,3,17*,2,1,7.5*,14*,1
Cc1cccc(C(=O)n2c(=S)nc3cc(C)ccn32)c1,1,6.6*,-2,3.7*,16*,4.6*,1,6.6*,13*,1
C[n+]1c2cc(N)ccc2cc2ccc(N)cc21,0,6.6*,nt,-3,13*!,-1,1,11*,8,1
Cc1cccc(-c2nc3ccccc3c(=O)n2NC(=O)c2cccs2)c1,-1,1,9,0,-1,0,nt,nt,nt,nt
CNC(=O)c1ccsc1NC(=O)c1ccc2c(c1)CCCC2,0,6.9*,31,1,17*,0,0,7.0*,9,0
CCOC(=O)N1CCC(NS(=O)(=O)c2cc(C(=O)OC)n(C)c2)CC1,-2,1,-3,0,-1,1,nt,nt,nt,nt
CCOc1ccc(C(=O)Nc2ccccc2C(=O)O)cc1,1.1*,8.2*,8,3,18*,0,1,8.3*,15*,1
COC(=O)[C@@H](Cc1c[nH]c2ccccc12)NC(=O)c1ccc2c(c1)OCO2,3.2*,13*,4,1,16*,4,1,7.9*,18*,1
Cc1cc2nc(-c3cccnc3SCC(=O)NCc3ccco3)[nH]c2cc1C,1.3*,11*,64*,2,14*,-1,1,9.1*,25*,1
CCOc1ccc(CCNC(=O)c2[nH]c(C)c(C(C)=O)c2C)cc1OCC,-1,0,19,-1,-3,-1,nt,nt,nt,nt
COc1ccc(-c2csc(Nc3cccc(C)n3)n2)cc1C,0,6.7*,nt,2,14*,2,1,6.0*,17*,1
O=C(NC(=S)Nc1ccc2c(c1)OCO2)c1ccccc1,1,8.7*,24,2,15*,3,2,6.1*,20*,1
CCOC(=O)c1[nH]c2ccccc2c1NC(=O)NC(C)C,0,4,17,0,0,3,nt,nt,nt,nt
CCOC(=O)c1c(C)nc2sc3c(=O)n(-c4ccc(OC)cc4)cnc3c2c1-c1ccc(OC)cc1,-1,0,0,0,4,0,nt,nt,nt,nt
CC(C)(C)C(=O)c1c(N)[nH]c(C(=O)c2ccccc2)c1-c1ccccc1Br,0,1,nt,2,-2,nt,nt,nt,nt,nt
COCCCn1cnnc1SC(C)C(=O)Nc1ccc(S(=O)(=O)N2CCOCC2)cc1 (stereo not given),-1,-2,-1,1,0,0,nt,nt,nt,nt
COC(=O)c1cc(-c2ccc(OC)cc2)on1,-2,-2,0,0,-1,-1,nt,nt,nt,nt
Cc1ccsc1/C=C/c1ccc2cccc(O)c2n1,1.8*,15*,94*,3,17*,3,2,14*,22*,1
Cc1ccccc1NC(=O)CSCc1nc(N)nc(Nc2ccccc2C)n1,-1,0,3,1,3,-1,nt,nt,nt,nt
CCN(CC(=O)NC1CCS(=O)(=O)C1)S(=O)(=O)c1ccccc1Cl (stereo not given),-1,0,-2,0,-2,0,nt,nt,nt,nt
O=C(Nc1ccncc1)c1ccc2c(c1)OCCO2,-1,-1,11,-1,1,-3,nt,nt,nt,nt
O=C(NN/C(=N/S(=O)(=O)c1ccc(Cl)cc1)c1ccccc1)c1cccc(Cl)c1,1.2*,8.8*,24,2,16*,1,1,7.6*,18*,1
CN(C(=O)c1ccc(F)cc1)c1ccccc1C(=O)NCc1ccccc1,-1,0,-3,-2,-3,0,nt,nt,nt,nt
Cc1nc2ccc(NC(=O)c3cc(Cl)ccn3)cc2s1,0,7.0*,19,4,16*,4,1,5.8*,15*,1
CCOc1ccccc1NC1=C(OC)C(=O)C(Nc2ccccc2OCC)=C(OC)C1=O,-1,-2,nt,0,-1,0,nt,nt,nt,nt
SMILES,ssDAF12 agonist,hcDAF-12 act,AHR act,DAX1 inh-1,hgDAF-12 ag,DAX1 inh-2,LXR ag,hcDAF12 ag,hgDAF12 conf,LXR ag 2
CC(C)(C)OC(=O)N1CCCC(C(=O)Nc2ccc(C(=O)N3CCOCC3)cc2)C1 (stereo not given),-1,1,-1,0,-1,2,nt,nt,nt,nt
Cc1ccc(S(=O)(=O)NCC2CCN(C(=O)C(=O)c3cccs3)CC2)cc1,0,-1,nt,0,-1,nt,nt,nt,nt,nt
Cc1nc(-c2ccc3c(c2)OCCCO3)cs1,0,6.6*,-2,2,13*,3,1,5,18*,1
O=C(O)C(=O)/C(=C\c1ccccc1)c1ccc2ccccc2n1,3.3*,19*,48*,4.5*,17*,3,1,16*,22*,1
O=C(Nc1ccc2c(c1)OCCO2)c1ccc(Cl)cc1Cl,1,8.0*,-8,2,13*,-2,2,8.0*,19*,1
O=C(CCn1cnc(-c2ccccc2)c1-c1ccccc1)N/N=C/c1ccccc1O,-2,-3,2,-2,-1,-2,nt,nt,nt,nt
